ALDH1A1 block: blocks purified human ALDH1A1 activity; Potency, µM (series often up to 75.3 µM), usual class: inhibitors; Purified ALDH1A1, NADH fluorescence, propionaldehyde substrate; 220,000 tested, 7.3% active; P00352; active = well fitted inhibition curve with a large enough effect, not every such curve was filed as active; inconclusive = small, poorly fitted or top-dose-only effect, or another doubt; inactive = no such curve, though single readings can be large or run the other way
NPSR antag: antagonists of human neuropeptide S receptor cAMP signaling; Q6W5P4; CHO-NPSR cells, cAMP TR-FRET, antagonist mode; Potency, µM (titrated, usually from 38.3 µM), actives largely listed as inhibitors; 220,000 tested, 1% active; AID 1461; note: nearly all actives have a fitted effect of over 50% in size
Target sequence (Q6W5P4 whole entry, looked up): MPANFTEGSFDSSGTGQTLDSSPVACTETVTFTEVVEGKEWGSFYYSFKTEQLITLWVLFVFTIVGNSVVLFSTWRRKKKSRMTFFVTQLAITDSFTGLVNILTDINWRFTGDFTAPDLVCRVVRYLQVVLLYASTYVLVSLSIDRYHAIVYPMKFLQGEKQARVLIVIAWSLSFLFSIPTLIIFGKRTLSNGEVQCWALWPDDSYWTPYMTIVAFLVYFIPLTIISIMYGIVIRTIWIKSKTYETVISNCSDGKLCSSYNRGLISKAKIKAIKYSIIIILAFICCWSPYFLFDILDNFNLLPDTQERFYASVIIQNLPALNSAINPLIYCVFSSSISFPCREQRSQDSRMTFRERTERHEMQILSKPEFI
ALOX12 inhib: 12-hLO (ALOX12) enzyme inhibition. Potency, µM (doses to about 57.1 µM), actives largely listed as inhibitors. purified 12-hLO, xylenol orange hydroperoxide absorbance. P18054. 150,000 tested, 0.12% active. AID 1452; note: nearly all actives have a fitted effect of over 55% in size
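Xylenol orange chromogenic assay: hydroperoxide from 12hLO oxidises Fe(II), giving red-shifted Fe(III)-XO absorbance. Conditions: 150 nM enzyme, 40 uM arachidonic acid, 25 mM Hepes pH 7.0, 0.01% Triton X-100, 30 min, room temperature.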
IMPase Li inh: membrane-permeable IMPase blocker, potentiated with lithium; 210,000 tested, 0.35% active; Potency, µM (top dose mostly 59.4 µM), most hits filed as inhibitors; CHO-M1 cells, IP1 TR-FRET (IP-One), carbachol + lithium;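 note: IP1 builds up when IMPase is blocked and the TR-FRET signal falls; nearly all actives have a fitted effect of over 50% in size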
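Steps: plate 2000 CHO-M1 cells per well and culture 16–30 h; add compound and lithium; incubate 30 min, 37C; add d2-IP1 tracer and Eu cryptate anti-IP1 antibody in lysis buffer; read after 10 min at room temperature.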
HPGD inh: blocks human HPGD enzyme activity; P15428; purified HPGD, NADH fluorescence kinetic, PGE2 substrate; Potency, µM, hits mostly inhibitors; 150,000 tested, 4.3% active; AID 894; active = well fitted inhibition curve with a large enough effect, not every such curve was filed as active; inconclusive = small, poorly fitted or top-dose-only effect, or another doubt; inactive = no such curve, though single readings can be large or run the other way
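20 nM HPGD preincubated 15 min at room temperature with compound in 50 mM Tris-HCl pH 8, 0.01% Tween 20. Started with 1 mM NAD+ and 30 uM prostaglandin E2; NADH fluorescence (360/450 nm) read 5 times over 30-s intervals, last minus first.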
IMPase inh: IMPase inhibition in cells | 120,000 tested, under 10 active | P97697 | CHO-M1 cells, IP1 accumulation, HTRF TR-FRET ratio | inhibition (IP1 accumulation), % at 46.1 µM; active = well fitted curve in the direction sought with a large enough effect in the signal ratio, not every such curve was filed as active; inconclusive = small, poorly fitted or top-dose-only effect, or a change in a side signal; inactive = no such curve, though single readings can be large or run the other way; the % refers to the signal ratio;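 note: cells stimulated with carbachol in lithium chloride buffer; higher means more IMPase inhibition seen as more IP1 and lower FRET ratio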
Target sequence (P97697 whole entry, looked up): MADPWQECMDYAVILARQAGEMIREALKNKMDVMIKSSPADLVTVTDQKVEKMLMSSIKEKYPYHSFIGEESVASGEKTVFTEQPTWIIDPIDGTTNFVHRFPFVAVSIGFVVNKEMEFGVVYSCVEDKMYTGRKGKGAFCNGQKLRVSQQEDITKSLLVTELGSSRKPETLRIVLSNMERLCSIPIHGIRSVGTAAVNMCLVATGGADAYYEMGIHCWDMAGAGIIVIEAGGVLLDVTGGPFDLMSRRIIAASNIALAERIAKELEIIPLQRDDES
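CHO-M1 cells (CHO stably expressing M1 receptor), compound up to 46 uM final, stimulated with carbachol (50 uM as added) in buffer with 50mM LiCl, pH 7.4, 30 min at 37C. Cytosolic IP1 read by TR-FRET; AC50 from Hill fits.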
A number is an active result; n = inactive; u = inconclusive; x = no result given; ! = a repeat was not active; [ ] = another dose, or the depositor's remark. This is a sample that favours compounds with a hit; in the whole collection about 8.9% have one here. Unless noted, calls come from the whole dose curve; as a rule, active = well fitted curve in the direction sought with a large enough effect; inconclusive = small, poorly fitted or top-dose-only effect, or another doubt; inactive = no such curve, though single readings can be large; an effect the other way counts as inactive or inconclusive.

SMILES	ALDH1A1 block	NPSR antag	ALOX12 inhib	IMPase Li inh	HPGD inh	IMPase inh
Nc1nc(=S)c2ncn(C3OC(CO)C(O)C3O)c2[nH]1 (stereo unspecified)	7.9µM	n	x	x	x	x
CN(C)C1C(=O)C(C(N)=O)=C(O)[C@@]2(O)C(=O)C3=C(O)c4c(O)cccc4[C@](C)(O)C3C(O)C12 (stereo partly specified)	n	x	n	u	u	x
CC(=O)CC(c1ccccc1[N+](=O)[O-])c1c(O)c2ccccc2oc1=O (stereo unspecified)	x	n	x	x	x	x
CN1CCN(c2ccc([N+](=O)[O-])c(NCC3CCCO3)c2)CC1 (stereo unspecified)	n	n	u	x	x	n
CN(C)[C@@H]1C(=O)C(C(N)=O)=C(O)[C@@]2(O)C(=O)C3=C(O)c4c(O)cccc4[C@@](C)(O)[C@H]3[C@H](O)[C@@H]12	28µM!	n	n	10µM!	7.1µM	u
CSc1ccc(C(=O)C2CCCN(C)C2)cc1 (stereo unspecified)	n	n	x	n	x	x
O=c1oc2ccccc2c(O)c1Cc1c(O)c2ccccc2oc1=O	6.31µM!	x	n	n	n	n
C=CCOc1ccc(CC2C(=O)N(C)C(=O)N(C)C2=O)cc1	u	n	n	n	n	n
C=COC(C)=O	n	x	n	n	n	x
Cc1ccc(C(=O)c2ccc(CC(=O)O)n2C)cc1	n	x	n	n	16µM!	n
Nc1ccc2cc(Br)ccc2c1	18µM	n	x	n	x	x
CCN1CCN(C(=O)COc2ccc(S(=O)(=O)N(C)Cc3ccccc3)cc2)CC1	u	n	n	n	n	u
Cc1oc2ccc(OC(=O)N3CCOCC3)cc2c1C(=O)OC(C)C	4µM	n	n	n	n	n
C=C/C(=C/C(=O)C[C@H](C)C[C@@H](C)CC[C@H](O)[C@H](C)C(=O)C[C@@H](O)[C@H](C)[C@@H](C)OC(=O)C[C@@H](O)C1=C(C)C(=O)OC1=O)CC	u	x	n[0.00818 µM]	n	2.8µM	x
C=CCn1c(O)c(N=Nc2c(C)n(C)n(-c3ccccc3)c2=O)c(=O)[nH]c1=S	u	n	n	n	n	x
Cc1ccc(C(c2nnnn2Cc2ccccc2)N2CC=C(c3ccc(F)cc3)CC2)cc1 (stereo unspecified)	7.9µM	n	n	n	n	n
Cc1c(N=Nc2c(O)[nH]c(=S)[nH]c2=O)c(=O)n(-c2ccccc2)n1C	22µM	n	n	n	28µM	n
C(=N\NC1=NCCCCC1)/c1c[nH]c2ccccc12	x	n	x	x	x	x
Oc1c(Br)cc(Br)cc1Oc1ccc(Br)cc1Br	n	n	n	n	7.1µM	x
O=C1C=CC(=O)c2c(O)cccc21	12.6µM	x	n	n	14.1µM	x
CC1OC(C)OC(C)O1 (stereo unspecified)	n	x	n[0.00818 µM]	n	n	x
N#CC(Cl)(Cl)Cl	20µM	x	n	n	n	x
O=C(CCl)NN=C(c1ccccc1)c1ccccc1	0.013µM	n	x	n	x	x
CCN1/C(=C\C=C\C2=[N+](CC)c3ccccc3C2(C)C)C(C)(C)c2ccccc21	n	16µM	n	n	n	n
O=C(/C=C/c1ccccc1)c1c(O)n(CCc2ccccc2)c(=O)[nH]c1=O	n	12.6µM	n	n	n	x
SMILES	ALDH1A1 block	NPSR antag	ALOX12 inhib	IMPase Li inh	HPGD inh	IMPase inh
O=C1NC(=O)N(c2ccc3c(c2)OCO3)C(=O)/C1=C\c1ccsc1	x	n	x	x	x	x
CC(=O)[C@H]1CC[C@H]2C3CC[C@H]4C[C@H](O)CC[C@]4(C)C3CC[C@]12C (stereo partly specified)	n	x	x	n	x	x
S=C1CN=C(c2ccccc2)c2cc(Cl)ccc2N1	u	13µM	n	n	n	n
CCCCCCn1c(O)c(C=Nc2c(C)n(C)n(-c3ccccc3)c2=O)c(=O)[nH]c1=O	u	n	n	n	u	n
CCOc1ccc(-n2c(O)c(N=Nc3c(C)n(C)n(-c4ccccc4)c3=O)c(=O)[nH]c2=O)cc1	16µM	n	x	x	x	x
COc1cc(/C=C/C(=O)c2c(O)n(CCc3ccccc3)c(=O)[nH]c2=O)ccc1O	n	10µM	n	n	n	n
Nc1ccc(Br)cc1	u	x	n	n	n	x
Nc1ncnc2c1ncn2[C@@H]1O[C@H](COP(=O)(O)CP(=O)(O)OP(=O)(O)O)[C@H](O)[C@H]1O	n	n	x	n	n	x
CN1CCN(C(=O)COc2ccc(S(=O)(=O)N(C)Cc3ccccc3)cc2)CC1	u	n	n	n	14µM	n
CCN(CC)c1ccc(CC2C(=O)N(C)C(=O)N(C)C2=O)cc1	4.5µM	n	n	n	n	n
CC/C(=N\Nc1ccccc1)c1c(O)n(C)c(=O)n(C)c1=O	u	n	n	n	n	n
CCN(CC)c1ccc(/C=C2\C(=O)NC(=S)N(C)C2=O)o1	x	n	x	x	x	x
Fc1ccc(NC2=NCCS2)cc1Cl	n	n	n	n	13µM	n
O=C(CNC(=O)OCc1ccccc1)Nc1ccc(Br)cc1C(=O)c1ccccc1	n	u	n	n	n	n
Clc1ccc(C(Cl)(Cl)Cl)cc1Cl	n	x	n	n	n	x
S=c1[nH]nc(-c2ccco2)n1-c1cccc2ccccc12	u	n	n	n	u	n
O=C(CCCN1CCC2(CC1)C(=O)NCN2c1ccccc1)c1ccc(F)cc1	n	n	n	n	n	n
CCOc1c(Cl)cc(CNCCc2c[nH]c3ccccc23)cc1OC	3.55µM	n	x	n	x	x
COc1cccc(C(=O)C2CCCN(Cc3cccc(C)n3)C2)c1 (stereo unspecified)	n	u	x	n	x	x
O=C(Nc1ccccc1)N1CC2(CCN(C(=O)Oc3ccccc3)CC2)C1	u	x	n	n	n	x
O=C(Nc1cccc(OC(=O)N2CCOCC2)c1)N1CCOCC1	n	n	n	n	n	n
C=CCN1C(=O)/C(=C/c2cccs2)C(=O)NC1=S	8.9µM	13µM	n	n	3.2µM	n
NCC(=O)c1ccccc1	u	x	n	n	n	x
Nc1ccc([N+](=O)[O-])cc1[N+](=O)[O-]	n	x	n	n	n	x
CC(=O)[O-].CC(=O)[O-].O.O.[Cd+2]	7.51µM	x	n	n	n	x
CN1CCC(OC(=O)Cc2ccccc2)CC1	n	n	x	n	x	x
O=C(OC1CCN(CCCl)CC1)C(c1ccccc1)c1ccccc1	8.9µM	n	n	n	n	n
CCOc1cc(CNCCc2c[nH]c3ccccc23)cc(Cl)c1OCC	n	n	n	n	n	x
O=c1c2ccccc2nc(-c2ccco2)n1-c1ccccn1	n	n	n	n	n	n

Bioassay records (PubChem BioAssay)
